# PubChem BioAssay (EPA / NIEHS)
# Active and inactive are the calls of the source. Rule for the calls: active = hit-call score of the fitted dose curve at least 0.9, where 1 is the maximum; inactive = score below 0.9.
# Experiment: APR_HepG2_StressKinase_24hr: Apredica 24-hour HepG2 Assay for Stress Kinase (AID 2282922)
# Details: HepG2 stress kinase (phospho-c-Jun) imaging, actives raise or lower the signal
# Method: APR_HepG2_24hr is a cell-based, multiplexed-readout assay that uses HepG2, a human liver cell line, with measurements taken at 24 hours after chemical dosing in a 384-well plate.APR_HepG2_StressKinase_24hr is one of 10 assay component(s) measured or calculated from the APR_HepG2_24hr assay. It is designed to make measurements of enzyme activity, a form of enzyme reporter, as detected with fluorescence intensity signals by HCS Fluorescent Imaging technology.Data from the assay component APR_HepG2_StressKinase_24hr was analyzed into 1 assay endpoint. This assay endpoint, APR_HepG2_StressKinase_24hr, was analyzed with bidirectional fitting relative to DMSO as the negative control and baseline of activity. Using a type of enzyme reporter, measures of protein for gain or loss-of-signal activity can be used to understand the signaling at the pathway-level as they relate to the gene . Furthermore, this assay endpoint can be referred to as a primary readout, because this assay has produced multiple assay endpoints where this one serves a signaling function. To generalize the intended target to other relatable targets, this assay endpoint is annotated to the cell cycle intended target family, where the subfamily is stress response.
# Cells were treated with dimethyl sulfoxide (DMSO) as a solvent control at a final concentration of 0.5% v/v or with compounds in DMSO with a resulting final DMSO concentration of 0.5% v/v. Compound treatment was done at concentrations of 0.39, 0.78, 1.56, 3.12, 6.24, 12.5, 25, 50, 100, and 200 uM in duplicate on each plate. Cells were treated with compounds for 1, 24, or 72 hr. Carbonyl […] m-chloro-phenylhydrazone (CCCP) and taxol were used as positive controls for mitochondrial function and cytoskeletal stability, respectively; DMSO served as the negative control for this experiment. Cells were fixed by the direct addition of 50 uL formaldehyde in Hank's Balanced Salt Solution (HBSS) to a final concentration of 3.7%. After incubation in the fixation medium for 30 min at room temperature (293-298 K), cells were rinsed twice with HBSS and treated with cell permeabilization buffer (16 uL of 0.5% Triton X-100) for 10 min at room temperature (293-298 K) before labeling. For mitochondrial membrane potential and mitochondrial measurements, pre-fixed cells were incubated with 50 uL of MitoTracker Red CMXRos (Invitrogen) at a concentration of 250 nM for 30 min before fixation. In the remaining cases, post-fixed cells were labeled by incubation with a multiplexed mixture of primary antibodies in HBSS for 60 min at room temperature (293-298 K) to detect immunoreactivity of c-Jun (1:500), phospho-histone H3 (1:100), phospho-histone H2A.x (1:200), p53 (1:400), alpha-tubulin (1:200) and Hoechst 33342 (2 ug/mL). Cells were labeled for multiplexed imaging on two separate plates: a) Hoechst 33342, MitoTracker Red, phospho-histone H3, and alpha-tubulin, and b) Hoechst 33342, phospho-histone H2A.x, and c-Jun. A final rinse with HBSS (50 uL) was performed before analysis. The primary and secondary antibodies for the proteins were phospho-histone H3 (rabbit anti-phospho-histone H3 and FITC-donkey anti-rabbit IgG), phospho-histone H2A.x (mouse anti-phospho-histone H2A.x and FITC-donkey anti-mouse IgG), c-Jun (rabbit anti-phospho-c-Jun and Cy3-donkey anti-rabbit IgG), p53 (sheep anti-p53 and Cy5-donkey anti-sheep IgG), alpha-tubulin (mouse anti-alpha-tubulin and Cy5-donkey anti-mouse IgG). These antibodies are available as the CellCiphr HepG2 assay kit (Millipore).Digital images of each well were captured using a Cellomics ArrayScan VTI (Thermo Scientific Cellomics) (0.8 NA objective, 0.63x optical coupler, and XF-93 filter set) at 20x magnification. The images were acquired using the autofocus feature of the ArrayScan instrument, which entails the following steps. First, the camera focuses on channel 1 (Hoechst 33342), where nuclei are identified. Second, a Z offset of 1 um is used for capturing mitochondria (MitoTracker Red). […]
row,SMILES,outcome
1,c1cc2ccc3cccc4ccc(c1)c2c34,inactive
2,O=C(O)C(F)(F)C(F)(F)C(F)(F)C(F)(F)C(F)(F)C(F)(F)C(F)(F)C(F)(F)F,inactive
3,C=CC(=O)NCNC(=O)C=C,inactive
4,CN(C)c1nc(=O)n(C2CCCCC2)c(=O)n1C,inactive
5,NS(=O)(=O)C(F)(F)C(F)(F)C(F)(F)C(F)(F)C(F)(F)C(F)(F)C(F)(F)C(F)(F)F,inactive
6,ClC1=C(Cl)[C@]2(Cl)[C@@H]3[C@@H](Cl)[C@H]4O[C@H]4[C@@H]3C1(Cl)C2(Cl)Cl,inactive
7,CCCN(CCC)N=O,inactive
8,C[C@]12CCC(=O)C=C1CC[C@@H]1[C@@H]2CC[C@]2(C)C(=O)CC[C@@H]12,inactive
9,CC#Cc1cc(C)nc(Nc2ccccc2)n1,inactive
10,CCNc1nc(NC(C)C)nc(SC)n1,inactive
11,Cc1cc(O)ccc1Cl,inactive
12,Cc1ccccc1[N+](=O)[O-],inactive
13,CO/C=C(/C(=O)OC)c1ccccc1COc1cccc(C(F)(F)F)n1,inactive
14,O=C(N[C@H]1CN2CCC1CC2)c1cc2ccoc2cn1,inactive
15,ClC1=C(Cl)[C@]2(Cl)[C@@H]3[C@@H]4C[C@@H]([C@H]5O[C@@H]45)[C@@H]3[C@@]1(Cl)C2(Cl)Cl,inactive
16,CCOCCOC(C)=O,inactive
17,Cc1ccc(O)c(C)c1,inactive
18,CCCCCCOC(=O)c1ccccc1C(=O)OCCCCCC,inactive
19,Cc1cc(-c2ccc(N)c(C)c2)ccc1N,inactive
20,O=C(O)C(F)(F)C(F)(F)C(F)(F)C(F)(F)C(F)(F)F,inactive

row,SMILES,outcome
1,O=C(NC(=O)c1c(F)cccc1F)Nc1cc(Cl)c(OC(F)(F)C(F)F)c(Cl)c1,inactive
2,Cc1cccc(C)c1N,inactive
3,Oc1ccc(Cl)cc1Cl,inactive
4,COS(=O)(=O)OC,inactive
5,ClC1=C(Cl)[C@]2(Cl)[C@@H]3[C@H]4C[C@H]([C@@H]5O[C@H]45)[C@@H]3[C@@]1(Cl)C2(Cl)Cl,inactive
6,c1ccc(-c2ccccc2)cc1,inactive
7,CCC(C)c1cc([N+](=O)[O-])cc([N+](=O)[O-])c1O (stereo not given),inactive
8,CCOC(=O)C(O)(c1ccc(Cl)cc1)c1ccc(Cl)cc1,inactive
9,Nn1cnnc1,inactive
10,ClC(Cl)=C(c1ccc(Cl)cc1)c1ccc(Cl)cc1,inactive
11,O=NN(c1ccccc1)c1ccccc1,inactive
12,Clc1ccc(C(Cl)(Cl)Cl)cc1,inactive
13,CC(C)(c1ccccc1)c1ccc(O)cc1,inactive
14,Cc1ccccc1O,inactive
15,Clc1ccc(Cl)cc1,inactive
16,C=CC(N)=O,inactive
17,Oc1ccc(C(c2ccc(O)cc2)(C(F)(F)F)C(F)(F)F)cc1,inactive
18,Nc1ccc(-c2ccc(N)cc2)cc1,inactive
19,CCC(=O)O[C@H]1CC[C@H]2[C@@H]3CCC4=CC(=O)CC[C@]4(C)[C@H]3CC[C@]12C,inactive
20,CCCCCCCCOC(=O)c1ccccc1C(=O)OCCCCCCCC,inactive
